Screening results (PubChem)
D2 PAM-1: positive allosteric modulators of human D2 dopamine receptor; P14416; AID 624464; 0.23% of 360,000 active; DiscoveRx D2 beta-arrestin cells, luminescence, 90 min; 100% = 57 uM dopamine signal; potentiation, % (test concentration not listed); in the data active means potentiation above about 50%; inconclusive means mostly about 30% to 49%
Target sequence (P14416 whole entry, looked up): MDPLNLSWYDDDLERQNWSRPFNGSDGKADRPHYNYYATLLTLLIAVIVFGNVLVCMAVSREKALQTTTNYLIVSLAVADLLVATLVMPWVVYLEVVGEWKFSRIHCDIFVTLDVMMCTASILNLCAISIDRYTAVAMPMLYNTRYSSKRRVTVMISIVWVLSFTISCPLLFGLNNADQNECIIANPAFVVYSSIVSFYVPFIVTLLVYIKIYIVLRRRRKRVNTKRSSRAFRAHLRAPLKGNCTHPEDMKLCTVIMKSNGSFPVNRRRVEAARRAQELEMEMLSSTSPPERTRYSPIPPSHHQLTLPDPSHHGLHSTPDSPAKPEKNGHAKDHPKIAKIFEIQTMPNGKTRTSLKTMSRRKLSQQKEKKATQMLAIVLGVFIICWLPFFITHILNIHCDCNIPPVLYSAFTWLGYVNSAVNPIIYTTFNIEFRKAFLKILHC
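D2 cells co-treated with compound plus 50 nM dopamine (EC20) for 90 min at 37 deg C to detect potentiation. Beta-arrestin recruitment was read as enzyme-fragment luminescence after 1 h at ambient temperature. Full response was set by 57 uM dopamine.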
D2 PAM-2: positively modulates the human D2 dopamine receptor allosterically. potentiation, % at 10 µM. P14416. 0.34% of 340,000 active. HEK293 T-REx D2, calcium flux, EC20 dopamine potentiation;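 active means potentiation over 3 SD above the plate norm, cut at about 30% in these data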
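Primary screen. Calcium kinetics in induced HEK293 T-REx D2 cells: compound pre-addition 180 s, EC20 dopamine, 180 s more.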
D2 ag-1: D2 dopamine receptor (human) agonism; HEK293 T-REx D2 cells, calcium flux agonist mode; 0.53% of 340,000 active; activation, % at 2 µM; P14416;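 active means activation over 3 SD above normal in the single-dose calcium agonist read, cut at about 30% in these data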
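Agonism scored from kinetic calcium signal (1 read/sec, 180 s) following compound pin transfer, after a 10 s baseline. Cells: HEK293 Trex line expressing inducible D2 receptor coupled to calcium, dye-loaded after overnight culture at 30 C.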
D2 antagonist: D2 dopamine receptor (human) antagonism; HEK293 TREx D2 cells, calcium flux, dopamine EC80; P14416; 2% of 340,000 active; inhibition, % at 10 µM; in the data active means inhibition above about 30%; inactive means below that, where a call was filed
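Measurement of antagonist activity uses fluorescent calcium dye in inducible HEK293 T-REx D2 cells: 10 s baseline, compound addition with 180 s read, EC80 dopamine addition with a further 180 s read.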
D2 ag-2: human D2 receptor agonism in beta-arrestin assay | 0.084% of 360,000 active | activation, % (test concentration not listed) | DiscoveRx PathHunter D2 beta-arrestin, luminescence, 90 min; 100% = 57 uM dopamine signal | P14416; in the data active means activation above about 40%; inconclusive means between about 15% and that limit
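DiscoveRx PathHunter D2 beta-arrestin cells (2,100/well) attached overnight, then compound-stimulated 90 min at 37 C in HBSS/10 mM HEPES/0.1% Tween-20 buffer; beta-galactosidase complementation read by luminescence after 1 h at ambient temperature. Dopamine 57 uM final (EC100) as control.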
Large screens that a line does not name were inactive; ! = not confirmed by another sample. Compounds with a hit are over-represented: about 2.4% of the library has one in this group of screens.

COc1cccc(/C=C/c2nc(C#N)c(N3CCCCC3)o2)c1	none (no result: D2 PAM-1, D2 antagonist, D2 ag-2)
COc1ccccc1-c1cc(C(=O)NCc2cccs2)no1	D2 antagonist 76
CCc1ccc(C(=O)N/N=C/c2ccc(Cl)cc2Cl)nc1	D2 antagonist 73 (no result: D2 PAM-1, D2 ag-2)
Cc1ccc(-n2ncc3c(N4CCC(C)CC4)ncnc32)cc1C	none (no result: D2 PAM-1, D2 antagonist, D2 ag-2)
COc1ccc(S(=O)(=O)N2CCCCC2)cc1NC(=O)Cc1ccsc1	D2 antagonist 30
COc1ccccc1Cc1nc2ccccc2nc1SCC(=O)NCc1ccccc1Cl	none (no result: D2 PAM-1, D2 antagonist, D2 ag-2)
CCN=c1scc(C)n1/N=C/c1cc(Br)c(O)c(Br)c1	none
O=S(=O)(NCC1CCCO1)c1ccc(S(=O)(=O)N(Cc2ccccn2)C2CC2)cc1 (configuration not stated)	D2 antagonist 74
CCOC(=O)N1CCN(Cc2nc(N)nc(Nc3ccc(Cl)cc3)n2)CC1	none
Cc1ccc(C(=O)NN2C(=O)c3ccc(S(=O)(=O)c4ccc(C(=O)O)cc4)cc3C2=O)cc1	D2 antagonist 62.6
Cc1cc(OCc2cc(C(=O)N3CCN(C)C(=O)[C@@H]3C)no2)cc(C)c1Cl	D2 PAM-2 30
CC(=O)Nc1ccc(Oc2ccc(-c3noc(C)n3)cc2)cc1	none
Cc1cccc(N2CCN(C(=O)c3cn(C4CCCCC4)c(=O)c4c3c3ccccc3n4C)CC2)c1C	none (no result: D2 PAM-1, D2 antagonist, D2 ag-2)
Cc1nc(S(=O)(=O)N2CCN(c3cccc(Cl)c3)CC2)cn1C	none (no result: D2 PAM-1, D2 ag-1, D2 antagonist, D2 ag-2)
N#C/C(=C\c1ccc(F)cc1)C(=O)NCC1CCCO1 (configuration not stated)	none (no result: D2 PAM-1, D2 antagonist, D2 ag-2)
Cc1c(C(=O)N2CCCCC2)c(S(=O)(=O)NCc2ccc(Cl)cc2)c(C)n1C	D2 antagonist 48.3
CCN1CCc2c(C#N)c(NCc3ccccc3)nc(N(CC)CC)c2C1	D2 antagonist 46
Fc1ccc(N2CCN(c3nnnn3-c3ccccc3)CC2)cc1	D2 antagonist 50
COC(=O)c1nnn(CC(=O)Nc2c(C)cccc2C)c1N	none (no result: D2 PAM-1, D2 antagonist, D2 ag-2)
Brc1ccccc1OCCCCN1CCCCC1	D2 antagonist 75.8
O=C(O)c1nn(CCOc2cccc(Cl)c2)c(=O)c2ccccc12	none
CC(=O)c1ccccc1OCC(O)CN1CCN(c2ccccn2)CC1 (configuration not stated)	none
Cc1ccc(NC(=O)N2CCN(c3ncccc3C(F)(F)F)CC2)cc1	D2 antagonist 37
O=C(CCNS(=O)(=O)c1cccs1)NC1CCN(Cc2ccccc2)CC1	D2 antagonist 41
Cc1cc(Br)ccc1OCCCCN1CCC(C)CC1	D2 antagonist 35.1
Oc1ccc(Nc2nc(-c3ccc4ccccc4c3)cs2)cc1	none (no result: D2 PAM-1, D2 ag-2)
COc1ccc(N(CC(=O)Nc2cc(C)cc(C)c2)S(=O)(=O)c2ccccc2[N+](=O)[O-])c(OC)c1	D2 antagonist 53
Cc1nn2c(=O)cc(COC(=O)c3ccccc3NC(=O)c3cccs3)nc2s1	none (no result: D2 PAM-1, D2 antagonist, D2 ag-2)
CCCc1nc2nc(C)c(NS(=O)(=O)c3ccc(CC(C)C)cc3)c(=O)n2[nH]1	D2 PAM-2 32.4!
CC/C(=N\NC(N)=O)c1ccc(OC)c(OC)c1	D2 antagonist 38
COc1ccc(/C=C/C(=O)NC(=S)NNC(=O)c2c(-c3ccccc3)noc2C)cc1	none
COc1cccc(/C=C/C(=O)Nc2ccc3c(c2)OCCO3)c1OC	D2 antagonist 69
CCOC(=O)c1ccc2c(c1)N(CC(=O)N1CCCCC1)C(=O)C(C)(C)O2	none
Cc1c(CCC(=O)NCCc2ccccc2F)c(=O)oc2cc(O)ccc12	none (no result: D2 PAM-1, D2 antagonist, D2 ag-2)
O=C(CSc1nccc(=O)[nH]1)Nc1ccc(S(=O)(=O)N2CCOCC2)cc1	D2 antagonist 31
O=C(NCc1ccco1)c1cccc2c1C(=O)N(C1CCCCC1)C2	D2 PAM-2 35.3
Cc1ccc(-c2nc3cnccn3c2Nc2ccc3c(c2)OCO3)o1	D2 antagonist 36
Cc1csc2nc(-c3ccc(NS(=O)(=O)c4cc(F)ccc4F)cc3)cn12	none (no result: D2 PAM-1, D2 antagonist, D2 ag-2)
CC(C)(C)c1ccc(C(=O)Nc2c3c(nn2C(C)(C)C)CS(=O)(=O)C3)cc1	none
O=C(NC1CCCC1)c1ccc2nc[nH]c2c1	D2 PAM-2 37.7
Clc1ccc(OCCCN2CCCCC2)c(Br)c1	D2 antagonist 38
Cc1cccc(NC(c2cccc(Cl)c2)c2ccc3cccnc3c2O)n1 (configuration not stated)	none (no result: D2 PAM-1, D2 antagonist, D2 ag-2)
COc1ccccc1N1CCN(C(=O)C2CCN(C(=O)c3ccccc3Cl)CC2)CC1	none
CCCC(CCC)C(=O)NC1CCN(Cc2ccccc2)CC1	none
N/C(=N\OS(=O)(=O)c1ccc2ccccc2c1)c1ccncc1	D2 PAM-1 150.9, D2 ag-2 41.1
NS(=O)(=O)c1ccc(NC(=O)CSc2nc3ccccc3n2-c2ccccc2)cc1	D2 antagonist 31
O=C(NCc1ccccc1Br)C1CCCN(C(=O)N2CCOc3ccccc32)C1 (configuration not stated)	none (no result: D2 PAM-1, D2 antagonist, D2 ag-2)
CCOC(=O)c1c(NC(=O)CCCOc2ccc(C(C)(C)C)cc2)sc2c1CCCC2	none (no result: D2 PAM-1, D2 antagonist, D2 ag-2)
CCOC(=O)c1[nH]ncc1CN1CCCC(C(=O)c2cc(Cl)ccc2OC)C1 (configuration not stated)	D2 antagonist 73
COc1cc(NS(=O)(=O)c2ccc(NC(=O)/C(=C/c3ccccc3Cl)NC(=O)c3ccccc3)cc2)nc(OC)n1	none
CCN1CCN(CCC(=O)Nc2cc(C)ccc2C)CC1	none
O=C(NCc1cccc(F)c1)C1CCN(c2nc3ccccc3nc2C(F)(F)F)CC1	none (no result: D2 PAM-1, D2 antagonist, D2 ag-2)
Cc1nc2ncnn2c(C)c1CCC(=O)NCc1ccccc1Cl	none (no result: D2 PAM-1, D2 antagonist, D2 ag-2)
Cc1ccc(NC(=O)COC(=O)c2ccc(CN3CCCC3=O)cc2)c(Cl)c1	D2 antagonist 34.8
CC(C)c1cccc(C(C)C)c1NC(=O)c1ccccc1	D2 antagonist 42.8
COc1ccc(Cl)cc1NC(=O)CSc1nnc(COc2ccccc2)n1C	D2 antagonist 43
Cc1ccc(-c2csc(N3CCN(c4cc5c(cc4Cl)nc(-c4ccncc4)n5CCN4CCCCC4)CC3)n2)cc1	none
CCCOC(=O)Nc1ccc(C(N)=O)cc1	none
Cc1coc2c1c(C)cc1oc(=O)c(Cc3ccccc3)c(C)c12	D2 antagonist 42.8
O=C(Nc1nnc(SCc2ccc(F)cc2)s1)c1cnccn1	D2 antagonist 33
CCOC(=O)c1c(-c2ccc(OC)cc2)csc1NC(=O)CNCc1ccco1	none
O=C(O)c1ccc(NS(=O)(=O)c2cc(C(=O)O)ccc2Br)cc1	D2 PAM-1 70
CCOC(=O)c1csc(NC(=O)C(C)(C)C)n1	D2 antagonist 41
